# Screening results: PubChem, Broad Institute
# miR-122 inh – miR-122 suppressors via Renilla sensor increase, primary screen, cell-based, Huh7 psiCHECK-miR122, Renilla luciferase, single point; 48 h; activation, % at 12.5 µM; hit rate 0.14% among 340,000;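 active = mean activation of 30% or more, with every replicate also reaching 30%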;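 note: 0% = median of neutral control wells and 100% = median of positive control wells; higher luciferase signal means stronger suppression of miR-122 activity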
# An asterisk follows results filed as active. The entries come from a sample that favours hits as a whole.
SMILES,miR-122 inh
CN(C[C@@H]1[C@@H](c2ccccc2)[C@@H](CO)N1Cc1ccccn1)S(C)(=O)=O,-92
C[C@H](CO)N1C[C@H](C)[C@H](CN(C)Cc2cccc(C(=O)O)c2)Oc2ncc(C#CCc3ccccc3)cc2C1=O,-10
COc1cccc(-c2cnc3c(c2)C(=O)N([C@@H](C)CO)C[C@H](C)[C@H](CN(C)Cc2cccnc2)O3)c1,-5
C[C@H](CO)N1C[C@H](C)[C@H](CN(C)C(=O)Nc2ccc3c(c2)OCO3)Oc2ncc(-c3cccc(C(F)(F)F)c3)cc2C1=O,33*
CCC(=O)Nc1ccc2c(c1)OC[C@H](C)NC[C@H](C)[C@H](OC)CN(C)C2=O,-1
COc1ccc(OC)c(Nc2cc(C)nc3ccc(C)cc23)c1,32*
C[C@@H]1CN([C@H](C)CO)C(=O)c2cc(N(C)C)ccc2O[C@@H]1CN(C)S(=O)(=O)c1ccc(Cl)cc1,-98
C[C@@H]1CN([C@@H](C)CO)S(=O)(=O)c2ccc(-c3ccccc3)cc2O[C@@H]1CN(C)Cc1cncnc1,1
C[C@H](CO)N1C[C@H](C)[C@H](CN(C)C(=O)c2ccccn2)Oc2ncc(-c3cccc(F)c3)cc2C1=O,8
C[C@@H]1CN([C@H](C)CO)C(=O)c2cc(-c3ccccc3)cnc2O[C@H]1CN(C)C(=O)Nc1ccc2c(c1)OCO2,-5
COCC#Cc1cnc2c(c1)C(=O)N([C@H](C)CO)C[C@@H](C)[C@@H](CN(C)C(=O)Cc1cccnc1)O2,6
CC(=O)N(C)C[C@@H]1Oc2cc(/C=C/c3ccccc3)ccc2S(=O)(=O)N([C@H](C)CO)C[C@H]1C,-8
CCNC(=O)C[C@@H]1CC[C@H]2[C@@H](COc3ccc(NC(=O)Nc4ccc(F)cc4)cc3C(=O)N2C)O1,50*
Cc1nn(C)cc1NC(=O)C[C@H]1CC[C@@H]2[C@H](COc3ccc(NC(=O)Nc4cccc(Cl)c4)cc3C(=O)N2C)O1,69*
CCCN(C)C[C@H]1Oc2cc(C#CCN(C)C)ccc2S(=O)(=O)N([C@@H](C)CO)C[C@H]1C,-4
CC(C)NC(=O)Nc1ccc2c(c1)CC(=O)N([C@H](C)CO)C[C@@H](C)[C@@H](CN(C)Cc1ccc(Oc3ccccc3)cc1)O2,-97
C[C@H](CO)N1C[C@H](C)[C@@H](CN(C)CC2CCOCC2)Oc2ncc(-c3cncnc3)cc2C1=O,4
CC(C)C#Cc1cnc2c(c1)C(=O)N([C@@H](C)CO)C[C@H](C)[C@H](CN(C)C(=O)c1ccccc1)O2,0
Cc1ccc(S(=O)(=O)N(C)C[C@@H]2Oc3ncc(C#Cc4cccc(F)c4)cc3C(=O)N([C@H](C)CO)C[C@@H]2C)cc1,13
CCCC#Cc1cnc2c(c1)C(=O)N([C@@H](C)CO)C[C@H](C)[C@@H](CN(C)Cc1ccccc1)O2,8
O=C(NC[C@H]1N[C@H](CO)[C@H]1c1ccccc1)c1ccccc1F,-108
CCCN(C)C[C@H]1Oc2cc(C#CCN(C)C)ccc2S(=O)(=O)N([C@H](C)CO)C[C@H]1C,-7
CC(C)CC#Cc1ccc2c(c1)O[C@@H](CN(C)C(=O)NC1CCCC1)[C@@H](C)CN([C@@H](C)CO)S2(=O)=O,-14
COCC#Cc1ccc2c(c1)O[C@@H](CN(C)C(=O)COC)[C@H](C)CN([C@@H](C)CO)S2(=O)=O,0
C[C@@H]1CN([C@H](C)CO)S(=O)(=O)c2ccc(/C=C/c3ccccc3)cc2O[C@H]1CN(C)C(=O)c1ccccc1,-8
SMILES,miR-122 inh
C[C@H](CO)N1C[C@H](C)[C@@H](CN(C)Cc2cncnc2)Oc2cc(C#CC3CCCC3)ccc2S1(=O)=O,-95
COc1cccc(OCc2cc(/C=N/Nc3ccc(C(=O)O)cc3)ccc2OC)c1,47*
COc1ccc(S(=O)(=O)N(C)C[C@H]2Oc3ccc(NC(=O)Cc4ccccc4)cc3C(=O)N([C@H](C)CO)C[C@H]2C)cc1,-108
CCC(=O)N(C)C[C@H]1Oc2ncc(C#Cc3ccccc3OC)cc2C(=O)N([C@H](C)CO)C[C@H]1C,1
CCC(=O)N(C)C[C@H]1Oc2cc(C#Cc3cccnc3)ccc2S(=O)(=O)N([C@@H](C)CO)C[C@@H]1C,-22
CC(C)CC#Cc1cnc2c(c1)C(=O)N([C@H](C)CO)C[C@@H](C)[C@@H](CN(C)C(=O)Nc1ccccc1F)O2,-1
C[C@@H]1CN([C@@H](C)CO)S(=O)(=O)c2ccc(C#CC3(O)CCCC3)cc2O[C@@H]1CN(C)C(=O)c1cccnc1,47*
CN1C(=O)c2cc(NC(=O)Cc3ccccc3)ccc2OC[C@@H]2O[C@@H](CC(=O)NCc3ccc(Cl)cc3)CC[C@@H]21,-233
CCCNC(=O)N(C)C[C@H]1Oc2cc(Br)ccc2S(=O)(=O)N([C@H](C)CO)C[C@@H]1C,-2
O=C(Nc1nc2ccc(S(=O)(=O)N3CCCC3)cc2s1)C1CCCCC1,-130
COCC#Cc1cnc2c(c1)C(=O)N([C@H](C)CO)C[C@H](C)[C@H](CN(C)C(=O)Cc1ccccc1)O2,-11
CCc1ccc(NC(=O)CN2CCc3ccccc3C2)cc1,-265
COc1cccc(-c2cnc3c(c2)C(=O)N([C@H](C)CO)C[C@H](C)[C@H](CN(C)Cc2cccc(C)c2)O3)c1,8
CCC(=O)Nc1ccc2c(c1)OC[C@@H](C)NC[C@@H](C)[C@H](OC)CN(C)C2=O,4
CC(C)CC#Cc1cnc2c(c1)C(=O)N([C@H](C)CO)C[C@H](C)[C@@H](CN(C)C(=O)Nc1ccccc1F)O2,3
C[C@H](CO)N1C[C@H](C)[C@H](CN(C)Cc2cccnc2)Oc2cc(-c3ccccc3)ccc2S1(=O)=O,-1
C[C@H]1CN([C@@H](C)CO)C(=O)Cc2cc(NC(=O)Nc3ccc(C(F)(F)F)cc3)ccc2O[C@H]1CN(C)S(=O)(=O)c1ccc(F)cc1,-99
CCCNC(=O)N(C)C[C@@H]1Oc2ncc(C#CCC3CCCC3)cc2C(=O)N([C@H](C)CO)C[C@@H]1C,7
O=S(=O)(Nc1ccc2ccccc2c1)c1ccccc1,-170
COc1ccc(C#Cc2ccc3c(c2)O[C@@H](CN(C)C(=O)CN2CCOCC2)[C@@H](C)CN([C@H](C)CO)S3(=O)=O)cc1,36*
CCC(=O)N(C)C[C@@H]1Oc2cc(C#C[C@@H](C)O)ccc2S(=O)(=O)N([C@@H](C)CO)C[C@H]1C,4
COC(=O)[C@@H]1Cc2c([nH]c3ccccc23)C(C)(C)N1C(=O)CCl,32*
C[C@@H]1CN([C@H](C)CO)C(=O)c2cc(C#CC3CCCC3)cnc2O[C@H]1CN(C)C(=O)C1CCC1,-2
CN1c2ccc(-c3ccccc3F)cc2[C@H]2[C@H](CCN2S(=O)(=O)c2ccccc2F)[C@H]1CO,-100
COC(=O)C[C@H]1CC[C@H]2[C@H](COc3ccc(NC(=O)NC(C)C)cc3C(=O)N2C)O1,50*
C[C@H]1CN([C@@H](C)CO)C(=O)c2cccc(NC(=O)C3CCCCC3)c2O[C@@H]1CN(C)Cc1ccc(C(=O)Nc2ccccc2N)cc1,-13
CC(C)C#Cc1cnc2c(c1)C(=O)N([C@@H](C)CO)C[C@@H](C)[C@H](CN(C)C(=O)CC1CC1)O2,-16
CCC(=O)N(C)C[C@H]1Oc2cc(-c3cccc(C#N)c3)ccc2S(=O)(=O)N([C@@H](C)CO)C[C@H]1C,1
